We go through nine molecules from PubChem BioAssay (EPA / NIEHS).

Records with an inconclusive call do not appear. Active and inactive are the calls of the source. How the source made its calls, unless noted: active means hit-call score of the fitted dose curve at least 0.9, where 1 is the maximum; inactive means score below 0.9.

Assay [1] is described as follows: CEETOX_H295R_OHPREG_noMTC: CeeTox H295R High-throughput Steroidogenesis Assay for OH-Pregnenolone (OHPREG), maximum tolerated concentration (MTC) filtered results only (AID 2283912). The conditions noted are these: actives raise or lower the signal. In outline:
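H295R human adrenal cells, forskolin-prestimulated (10 uM, 48 h), then exposed to test chemical in 0.1% DMSO for 48 h. 17alpha-hydroxypregnenolone in medium measured by HPLC-MS/MS after MTBE extraction; bidirectional fit versus DMSO, concentrations not MTC-filtered.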

Assay [2] can be described thus: CEETOX_H295R_OHPROG_noMTC: CeeTox H295R High-throughput Steroidogenesis Assay for OH-Progesterone (OHPROG), maximum tolerated concentration (MTC) filtered results only (AID 2283914). Conditions: actives raise or lower the signal. In outline: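 H295R human adrenal cells prestimulated 48 h with 10 uM forskolin, then exposed 48 h to test chemical (0.1% DMSO final). Medium 17alpha-hydroxyprogesterone extracted with MTBE, quantified by HPLC-MS/MS; bidirectional fit versus DMSO, concentrations not MTC-filtered.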

A short description of assay [3]: CEETOX_H295R_CORTISOL_noMTC: CeeTox H295R High-throughput Steroidogenesis Assay for Cortisol, maximum tolerated concentration (MTC) filtered results only (AID 2283916). Conditions: actives raise or lower the signal. In outline:
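H295R adrenal cells were pre-stimulated 48 h with 10 uM forskolin, then exposed 48 h to test chemical in 0.1% DMSO. Medium cortisol was measured by MTBE extraction and HPLC-MS/MS; bidirectional fit versus DMSO, concentrations not MTC-filtered.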

Assay [4] in a line: CEETOX_H295R_CORTIC_noMTC: CeeTox H295R High-throughput Steroidogenesis Assay for Corticosterone (CORTIC), maximum tolerated concentration (MTC) filtered results only (AID 2283917). The conditions noted are these: actives raise or lower the signal. In outline: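 H295R, 10 uM forskolin prestim 48 h → test chem (0.1% DMSO final) 48 h → media MTBE extraction → HPLC-MS/MS corticosterone. Bidirectional fit vs DMSO baseline; no MTT-based MTC filtering.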

Assay [5] in a line: CEETOX_H295R_DOC_noMTC: CeeTox H295R High-throughput Steroidogenesis Assay for DOC, maximum tolerated concentration (MTC) filtered results only (AID 2283918). Conditions: actives raise or lower the signal. In outline: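 H295R cells prestimulated 48 h with 10 uM forskolin, then exposed 48 h to test chemical (0.1% DMSO final). Medium 11-deoxycorticosterone extracted with MTBE, quantified by HPLC-MS/MS; bidirectional fit versus DMSO, concentrations not MTC-filtered.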

Assay [6] can be described thus: CEETOX_H295R_ESTRADIOL_noMTC: CeeTox H295R High-throughput Steroidogenesis Assay for Estradiol, maximum tolerated concentration (MTC) filtered results only (AID 2283919). Conditions: actives raise or lower the signal. In outline: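 H295R human adrenal cells pre-stimulated 48 h with 10 uM forskolin, then exposed 48 h to chemical (0.1% DMSO final). Estradiol in medium measured by HPLC-MS/MS after MTBE extraction and dansyl derivatization; bidirectional fit versus DMSO, concentrations not MTT-filtered.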

Assay [7] is described as follows: CEETOX_H295R_PROG_noMTC: CeeTox H295R High-throughput Steroidogenesis Assay for Progesterone (PROG), maximum tolerated concentration (MTC) filtered results only (AID 2283920). Conditions: actives raise or lower the signal. The method, boiled down:
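H295R human adrenal cells were prestimulated 48 h with 10 uM forskolin, then exposed 48 h to test chemical (0.1% DMSO final). Progesterone in medium was quantified by HPLC-MS/MS; bidirectional fitting versus DMSO, concentrations not MTC-filtered.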

Assay [8] in a line: CEETOX_H295R_ESTRONE_noMTC: CeeTox H295R High-throughput Steroidogenesis Assay for Estrone, maximum tolerated concentration (MTC) filtered results only (AID 2283921). The conditions noted are these: actives raise or lower the signal. In outline: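 H295R cells prestimulated 48 h with 10 uM forskolin, then exposed 48 h to chemical in 0.1% DMSO; medium estrone measured by HPLC-MS/MS after MTBE extraction and dansyl derivatization, fitted bidirectionally versus DMSO without MTT-based MTC filtering.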

Assay [9] has as its target PGR (gene 5241) (UniProt P06401). The assay is described as follows: TOX21_PR_BLA_Followup_Antagonist_ratio: Tox21 HEK293 Progesterone Receptor (PR) Antagonism Beta-lactamase Follow-Up Assay, Ratio (AID 2283934; active means hit-call score of the fitted dose curve at least 0.9, where 1 is the maximum). The method, boiled down: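 PR-UAS-bla HEK293T cells, 3,000/well in 2% charcoal-stripped FBS, given compound plus 1nM R5020 agonist for 16 hr at 37C. Beta-lactamase FRET substrate 2 hours, ratio cleaved/uncleaved fluorescence; viability by CellTiter-Glo in same wells.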

Assay [10] has the same target. The assay is described as follows: TOX21_PR_BLA_Followup_Agonist_ratio: Tox21 HEK293 Progesterone Receptor (PR) Agonism Beta-lactamase Follow-Up Assay, Ratio (AID 2283933; active means hit-call score of the fitted dose curve at least 0.9, where 1 is the maximum). In outline:
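PR-UAS-bla HEK293T cells in medium with 2% charcoal-stripped FBS were dosed after 6 h plating and incubated 16 h at 37C. LiveBLAzer FRET substrate was added for 2 h at room temperature. Cleaved/uncleaved substrate ratio fitted against DMSO; CellTiter-Glo viability run in the same wells.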

Sequence of PGR (gene 5241) (P06401 whole entry, looked up): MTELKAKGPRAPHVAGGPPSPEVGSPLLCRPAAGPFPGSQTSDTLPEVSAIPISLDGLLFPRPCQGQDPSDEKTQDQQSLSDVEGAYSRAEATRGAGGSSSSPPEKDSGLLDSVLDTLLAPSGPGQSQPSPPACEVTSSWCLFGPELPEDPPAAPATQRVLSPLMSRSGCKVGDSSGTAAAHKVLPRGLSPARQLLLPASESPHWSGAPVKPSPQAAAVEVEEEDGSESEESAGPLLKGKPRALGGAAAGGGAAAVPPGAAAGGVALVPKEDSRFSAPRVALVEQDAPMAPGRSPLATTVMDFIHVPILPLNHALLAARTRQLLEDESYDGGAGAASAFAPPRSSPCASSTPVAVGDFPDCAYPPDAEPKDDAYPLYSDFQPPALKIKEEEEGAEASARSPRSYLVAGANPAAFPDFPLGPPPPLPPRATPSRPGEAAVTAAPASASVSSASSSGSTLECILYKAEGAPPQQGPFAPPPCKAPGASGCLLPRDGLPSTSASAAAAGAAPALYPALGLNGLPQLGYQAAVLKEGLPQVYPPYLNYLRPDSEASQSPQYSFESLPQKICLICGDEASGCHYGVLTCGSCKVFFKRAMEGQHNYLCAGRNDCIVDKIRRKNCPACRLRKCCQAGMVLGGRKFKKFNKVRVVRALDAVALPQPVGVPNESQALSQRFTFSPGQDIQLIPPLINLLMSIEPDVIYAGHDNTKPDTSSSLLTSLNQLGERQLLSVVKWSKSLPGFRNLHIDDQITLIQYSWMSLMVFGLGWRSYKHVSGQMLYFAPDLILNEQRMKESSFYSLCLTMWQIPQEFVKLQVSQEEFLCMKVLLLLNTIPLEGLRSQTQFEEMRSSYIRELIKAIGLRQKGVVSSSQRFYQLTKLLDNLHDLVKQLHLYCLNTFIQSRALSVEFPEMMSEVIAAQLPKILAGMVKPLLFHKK

In the case of `O=C(OCCCCCOC(=O)c1ccccc1)c1ccccc1`, the outcome in assay [1], in assay [2], in assay [3], in [4] and in assay [5] was inactive.

With `Cc1oc(-c2ccccc2)nc1CCOc1cccc2c1ccn2CCC(=O)O`, the outcome in assay [1], in assay [2], in [3], in assay [4], in [6] and in [8] was inactive. The AC50 in assay [5] is 6.44 µM (active); in assay [7] it was 12.9 µM (active).

For the molecule `C[C@]12C=CC(=O)C=C1CC[C@@H]1[C@@H]2C(=O)C[C@@]2(C)[C@H]1CC[C@]2(O)C(=O)CO`, the outcome in the assay with PGR (gene 5241) [9] was inactive.

Regarding `Oc1ccc2ccccc2c1N=Nc1ccccc1`, the result with PGR (gene 5241) [9] was inactive.

In the case of `C=CCOC(=O)c1ccccc1C(=O)OCC=C`, the molecule was classed as inactive in [1], in assay [2] and in assay [7].

In the case of `O=c1c(O)c(-c2ccc(O)c(O)c2)oc2cc(O)cc(O)c12`, the outcome in the assay with PGR (gene 5241) [9] was inactive.

In the case of `Oc1ccc2c(c1)OC[C@@H](N1CCC(O)(c3ccc(F)cc3)CC1)[C@H]2O`, the outcome with PGR (gene 5241) [9] was inactive.

Regarding `CCOc1ccc2c(c1)C(C)=CC(C)(C)N2`, the outcome in the assay with PGR (gene 5241) [10] and in the assay with PGR (gene 5241) [9] was inactive.

In the case of `CCc1c(C(=O)NN2CCCCC2)nn(-c2ccc(Cl)cc2Cl)c1-c1ccc(Br)cc1`, the outcome with PGR (gene 5241) [10] was inactive. In the assay with PGR (gene 5241) [9], the concentration at half-maximal activity (AC50) is 25.5 µM (active).
